Results: PubChem BioAssay (EPA / NIEHS)
The source made the active and inactive calls. The calls were made as follows: active = hit-call score of the fitted dose curve at least 0.9, where 1 is the maximum; inactive = score below 0.9.

biological target: Estrogen receptor (Homo sapiens) (UniProt P03372); assay: OT_ERa_GFPERaERE_0480: Odyssey Thera (OT) 8-hour HeLa Transcription Induction Assay for Estrogen Receptor (AID 2283381)
Method in brief: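 HeLa cells expressing GFP reporter under estrogen response element, imaged 8 h after dosing. GFP induction quantified by high-content fluorescence microscopy image analysis; gain of signal fitted versus DMSO.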

Estrogen receptor (Homo sapiens), sequence (P03372 whole entry, looked up): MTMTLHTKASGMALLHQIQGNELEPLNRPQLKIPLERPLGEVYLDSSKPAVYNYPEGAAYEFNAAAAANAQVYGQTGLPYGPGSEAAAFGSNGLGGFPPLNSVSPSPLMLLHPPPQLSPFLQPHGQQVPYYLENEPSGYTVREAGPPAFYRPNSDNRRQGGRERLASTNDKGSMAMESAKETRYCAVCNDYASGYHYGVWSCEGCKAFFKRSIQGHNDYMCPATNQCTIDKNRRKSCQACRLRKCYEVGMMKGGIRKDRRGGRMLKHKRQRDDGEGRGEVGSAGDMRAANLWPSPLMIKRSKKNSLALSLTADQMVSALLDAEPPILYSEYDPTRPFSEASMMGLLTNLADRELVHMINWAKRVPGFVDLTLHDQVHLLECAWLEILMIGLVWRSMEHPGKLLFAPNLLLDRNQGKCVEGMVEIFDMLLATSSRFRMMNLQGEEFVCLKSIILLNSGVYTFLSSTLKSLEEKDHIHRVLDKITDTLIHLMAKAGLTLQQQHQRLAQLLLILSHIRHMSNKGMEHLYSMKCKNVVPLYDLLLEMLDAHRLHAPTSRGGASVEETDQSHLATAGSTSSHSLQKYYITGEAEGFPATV

Row | SMILES | outcome
1 | COc1ccc(-c2ccccc2)cc1NNC(=O)OC(C)C | inactive
2 | Cc1c(COC(=O)[C@@H]2[C@H](/C=C(\Cl)C(F)(F)F)C2(C)C)cccc1-c1ccccc1 | inactive
3 | N#Cc1c[nH]cc1-c1cccc2c1OC(F)(F)O2 | inactive
4 | CC1(C)CON(Cc2ccccc2Cl)C1=O | inactive
5 | CC1(C)C(C=C(Cl)Cl)C1C(=O)OC(C#N)c1cccc(Oc2ccccc2)c1 (configuration not stated) | inactive
6 | CCCCC(C#N)(Cn1cncn1)c1ccc(Cl)cc1 (configuration not stated) | inactive
7 | CCOc1cc(C(C)(C)C)ccc1C1COC(c2c(F)cccc2F)=N1 (configuration not stated) | inactive
8 | COC(=O)NC(=S)Nc1ccccc1NC(=S)NC(=O)OC | inactive
9 | CC(C)=CC1C(C(=O)OCc2coc(Cc3ccccc3)c2)C1(C)C (configuration not stated) | inactive
10 | CCOC(=O)C(C)OC(=O)c1cc(Oc2ccc(C(F)(F)F)cc2Cl)ccc1[N+](=O)[O-] (configuration not stated) | inactive
11 | CCCCC(O)(Cn1cncn1)c1ccc(Cl)cc1Cl (configuration not stated) | inactive
12 | Cc1cc(C)nc(Nc2ccccc2)n1 | inactive
